Hits are enriched below; roughly 2.5% of the tested compounds scored in any of these assays.
ASK1 primary – inhibitors of human ASK1 kinase | Q99683 | inhibition, % at 7.44 µM | AlphaScreen MKK6 phosphorylation by ASK1, luminescence | 22,000 tested, 0.99% active; in the data active = inhibition above about 35%;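 note: 0% = median of compound wells and 100% = no enzyme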
ULK1 primary – inhibitors of human ULK1 kinase | inhibition, % at 5.96 µM | AlphaScreen Atg13 phosphorylation by ULK1, luminescence | O75385 | 30,000 tested, 1.9% active; in the data active = inhibition above about 43%;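 note: 0% = median of compound wells and 100% = no enzyme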
TruHits interf – interferes with AlphaScreen TruHits signal in ASK1 counter-screen | shares compounds with ASK1 primary | AlphaScreen TruHits beads, signal interference counterscreen | IC50, µM | 220 tested, 20% active | AID 1159604;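 active = IC50 of 10 µM or lower in the counterscreen; inactive = IC50 above 10 µM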;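 note: loss of AlphaScreen light from TruHits beads alone with no ASK1 enzyme present; potency of signal reduction so a low IC50 flags an assay artifact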
Starred values were filed as active, the others as inactive; / = no result shown.

SMILES	ASK1 primary	ULK1 primary	others
Cc1cccc(NC(=O)c2cccc(-n3cc(NC(=O)Cc4ccc(F)cc4)cn3)c2)c1	-11	-25
Cn1nccc1Nc1ccc(N2CCC(C(=O)NCc3cccc(C(F)(F)F)c3)CC2)nn1	-14	3
COc1ccc(CCNc2cc(Nc3ccncn3)nc(N)n2)cc1	-3	-6
CNC(=O)c1ccccc1Nc1cc(Nc2ccc(N3CCOCC3)cc2OC)ncc1Br	0	86*
COc1cc(NC(=O)c2cnc(-c3c(C)nn(C)c3C)s2)cc(OC)c1OC	9	-6
Cc1nn(C)c(C)c1-c1cc(NCc2cccnc2)ncn1	-20	35
CCNc1nc(NCCc2ccc(O)cc2)c2[nH]cnc2n1	13	-5
COc1cc(Nc2nc(N3CCc4ccccc4C3)nc3c2ncn3C2CCCCC2)cc(OC)c1OC	21	-1
OC1CCN(c2ccc(Nc3nccc(-c4cc(F)cc(N5CCN(C6CC6)CC5)c4)n3)cc2)CC1	41*	55*	TruHits interf=>19
COc1cc(NC(=O)c2csc(-c3ccc(C(N)=O)cc3)n2)cc(OC)c1OC	-1	-6
